Source: publication PMC7819943, “Rice protein-binding microarrays: a tool to detect cis-acting elements near promoter regions in rice”
The full ranking holds about 68,000 sequences; the median of “fluorescence intensity (a.u.)” is about 9,100, and the highest 2% start at about 16,000. The sample holds the highest values, similar sequences and a random draw of the others, so the mix is not that of the screen.

biological target: OsWRKY34 (Oryza sativa, UniProt Q0JBA9 1-250); test: protein-binding microarray (RPBM); PBS, 2% BSA, 51.3 ng/ul salmon testes DNA, 50 uM zinc acetate, 200 nM TF, 25 C, 1 h; high values mean tight binding; conditions: protein: recombinant; tags: N-terminal polyhistidine and DsRed monomer fusion (pET32a); label: CyDye5-dUTP incorporated in the synthesized complementary strand; 3' TTTTT single-stranded linker to array surface; dsDNA, one strand shown
Method in brief: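 Per-feature fluorescence intensity (arbitrary units), read on an Axon 4000B scanner, is the binding signal. Transcription factors carrying an N-terminal polyhistidine tag and DsRed fusion were expressed in E. coli BL21-CodonPlus and purified on Ni–NTA. A custom Agilent array, made double-stranded by primer extension with Cy5-dUTP and blocked with 2% BSA, was incubated with 200 nM protein in PBS, 2% BSA, salmon testes DNA and 50 µM zinc acetate at 25 °C for 1 h and then washed.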

OsWRKY34, sequence (Q0JBA9 entry or part of it): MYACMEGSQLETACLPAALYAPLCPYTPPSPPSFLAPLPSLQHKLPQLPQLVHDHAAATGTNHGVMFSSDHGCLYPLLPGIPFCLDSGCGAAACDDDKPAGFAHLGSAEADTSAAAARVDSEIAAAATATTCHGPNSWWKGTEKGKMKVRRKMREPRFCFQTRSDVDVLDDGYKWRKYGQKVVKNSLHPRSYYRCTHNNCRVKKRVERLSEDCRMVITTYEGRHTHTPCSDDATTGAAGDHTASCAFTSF

Row | Sequence | binding signal
1 | ATATCGAAATTGATGCTTGACCAGTCAACACTACTTAATCCGGAGTCACCTAGTGCAG | 9070 fluorescence intensity (a.u.)
2 | GATTGGGTTGTTTGCGGGGCTAAGTTCCTAATTTTAATGACGGAGTCACCTAGTGCAG | 11500 fluorescence intensity (a.u.)
3 | CTGATTTTCATTTGAGAACAAAGTTTCTACGCATATTACCCGGAGTCACCTAGTGCAG | 8240 fluorescence intensity (a.u.)
4 | ACGACCCTCTACATGTTGCTGCTGGCAGCCGCTCCCTCTCCGGAGTCACCTAGTGCAG | 8660 fluorescence intensity (a.u.)
5 | GCTTTTTTTTTTTCTTTCTTTCTTTTTCCCCTTCGGCTTCCGGAGTCACCTAGTGCAG | 12500 fluorescence intensity (a.u.)
6 | AATTTTGACTTTTTCTTGACTAATTAGGCCATCCGATGGGCGGAGTCACCTAGTGCAG | 17800 fluorescence intensity (a.u.)
7 | TCGTGGTGGTGGTGGTGGTGGAAGTTAGGGTTTGAGGGTTCGGAGTCACCTAGTGCAG | 17300 fluorescence intensity (a.u.)
8 | TGTTTGACCGTTCGTCTTATTAAAATTTTTTTGTGAAATACGGAGTCACCTAGTGCAG | 8610 fluorescence intensity (a.u.)
9 | CGGCGGCGGTGGTGGGGAGGAGGAGGGCCAGCGGCAGCAACGGAGTCACCTAGTGCAG | 17500 fluorescence intensity (a.u.)
10 | ACTAACGAAATTACTACTTCGTAGGGGTAGGGGTGGCGTGCGGAGTCACCTAGTGCAG | 9370 fluorescence intensity (a.u.)
11 | CACCGGTTCTTCGCCTTCGTCACCGTCGCCGGCGGCGCCACGGAGTCACCTAGTGCAG | 8450 fluorescence intensity (a.u.)
12 | ATCATCCATATCCAGCTATACTATACTACTCGATCCCTTCCGGAGTCACCTAGTGCAG | 10200 fluorescence intensity (a.u.)
13 | AGATGCCTCGTGCTAGGTTTGATTGGTTGGTTGGTTGGTACGGAGTCACCTAGTGCAG | 19400 fluorescence intensity (a.u.)
14 | TTCCAACTACCTAGCTCAGCTTAGTCTCTGGTTGACCATTCGGAGTCACCTAGTGCAG | 8450 fluorescence intensity (a.u.)
15 | GGTCTTGTCTGTTGTGTTAGCCATTTGTACCAACTCATGACGGAGTCACCTAGTGCAG | 12000 fluorescence intensity (a.u.)
16 | CACCACCGTGCACTTCACAATTCACACTACTCCTTCAGATCGGAGTCACCTAGTGCAG | 8340 fluorescence intensity (a.u.)
17 | GGTCATTCATGTATTTTTCTTGCGTTTTGCAATCCTCTGTCGGAGTCACCTAGTGCAG | 11200 fluorescence intensity (a.u.)
18 | TCCGTATTTTAATTAACGACGTCGTTGACTTTTTAACCACCGGAGTCACCTAGTGCAG | 24200 fluorescence intensity (a.u.)
19 | GGGTGCTGGGGCTTTGGCTGCCTTGACTTGGATTGCCTTCCGGAGTCACCTAGTGCAG | 8640 fluorescence intensity (a.u.)
20 | ACGTTAGTTAAAAAGTCAACGGCGTCATCCATTAAAATACCGGAGTCACCTAGTGCAG | 8900 fluorescence intensity (a.u.)
21 | CACACACACTGCACTTCGGCTCACTCTCTCCACTGTTCTTCGGAGTCACCTAGTGCAG | 16700 fluorescence intensity (a.u.)
22 | CTACTCCCTCCATTTCGAAATGTTTGACACCGTTGACTTTCGGAGTCACCTAGTGCAG | 13900 fluorescence intensity (a.u.)
23 | ATTTCTCTTGCCTATGTTTTCATTTTGCAATTATTTTTGTCGGAGTCACCTAGTGCAG | 10500 fluorescence intensity (a.u.)
24 | ACCACCACCACCACCGCCCGCCAAGCGCGGCCCGCCCGACCGGAGTCACCTAGTGCAG | 8720 fluorescence intensity (a.u.)
25 | AATTCCGGTGGTTCACCGCCGGTGAGGGTTGGAGGAGGGGCGGAGTCACCTAGTGCAG | 8160 fluorescence intensity (a.u.)
26 | TGCACCTGTTTGGCTTAGTACCAGTGCGCTACTGGTTTCACGGAGTCACCTAGTGCAG | 9680 fluorescence intensity (a.u.)
27 | TTTATCGCTTTGACTGTTCTACATCTTGCCTCGCCGTGCACGGAGTCACCTAGTGCAG | 9040 fluorescence intensity (a.u.)

Row | Sequence | binding signal
28 | GGCGGCGGCGGGGTGGCCTTGGCCGGGTGCCTTGGTGGATCGGAGTCACCTAGTGCAG | 10300 fluorescence intensity (a.u.)
29 | CTTGTACATCTGTCTTGCTAGAGTCTTTCACAAGATTACACGGAGTCACCTAGTGCAG | 8080 fluorescence intensity (a.u.)
30 | TCCTCTCCCACCAATCCTTTGATCCATTCATCCCAACTTCCGGAGTCACCTAGTGCAG | 9340 fluorescence intensity (a.u.)
31 | ACTTTATTGTTTTTCTTCTTATTTTATTTCTCTGTTCTTTCGGAGTCACCTAGTGCAG | 10300 fluorescence intensity (a.u.)
32 | ACGCGCCGCAACGCAACTTCCATGGACGCATCTGGACCACCGGAGTCACCTAGTGCAG | 8130 fluorescence intensity (a.u.)
33 | GGTCGCCGGATCGCGGGAGGGAGGGAGGGAGGGAGGGAGGCGGAGTCACCTAGTGCAG | 14100 fluorescence intensity (a.u.)
34 | GATGTGGATTTGGGATGTTAATTTGATTTGGGATTTGGGGCGGAGTCACCTAGTGCAG | 10600 fluorescence intensity (a.u.)
35 | AGGAGGCGGGGCGGGGCGGCGGCGGCGGCGGCGGCGCCCGCGGAGTCACCTAGTGCAG | 11500 fluorescence intensity (a.u.)
36 | CGACTTTGTTTTACCATTGTTTTTTTTGTCTTGTTTTAGTCGGAGTCACCTAGTGCAG | 10600 fluorescence intensity (a.u.)
37 | CGTGCCGCCGCCGCCGCCGCCATCCTCCGGCAACAACGGCCGGAGTCACCTAGTGCAG | 9650 fluorescence intensity (a.u.)
38 | CGCTTTCCTCTCCGGCAACGACCTCGCAGCTGTGGCCACCCGGAGTCACCTAGTGCAG | 18600 fluorescence intensity (a.u.)
39 | GCGGGTGGGTCTAGAGATTTTTTTTATTTGTTAATTGGATCGGAGTCACCTAGTGCAG | 10400 fluorescence intensity (a.u.)
40 | TTTATTAAACCTAGTTAATCCATTGTTAGCAAATATTTAACGGAGTCACCTAGTGCAG | 23300 fluorescence intensity (a.u.)
41 | GACTTGATTTTTTTTCTTAATTTGACCTTTTAATTTCAAACGGAGTCACCTAGTGCAG | 8080 fluorescence intensity (a.u.)
42 | AGACGTATTCCTGTATCCGCCTATCCGTATCTTGGTATCACGGAGTCACCTAGTGCAG | 8300 fluorescence intensity (a.u.)
43 | GCTAGACTATCATCAGCAAGCTAGCAATTAAAGGCCTTGTCGGAGTCACCTAGTGCAG | 64200 fluorescence intensity (a.u.)
44 | GTGTAGATTGATTGGTTCTTGGTGGTGGTGGTGGTGGATCCGGAGTCACCTAGTGCAG | 22200 fluorescence intensity (a.u.)
45 | ATCTATGTTTTTCTGCGGGCCGGGTTGGTTTGTTTCCTACCGGAGTCACCTAGTGCAG | 10300 fluorescence intensity (a.u.)
46 | AGCTGGCTAAATCATATTTCCAAAGTCTCTCTCGTCTCTCCGGAGTCACCTAGTGCAG | 8510 fluorescence intensity (a.u.)
47 | CGCTGCTTTTGCTGCTGCTGTTGATGATGCATCCCATTCCCGGAGTCACCTAGTGCAG | 9140 fluorescence intensity (a.u.)
48 | AATTTTGATAGATGTGGGATGTGTTGTAATTTGTAAATTTCGGAGTCACCTAGTGCAG | 8270 fluorescence intensity (a.u.)
49 | TTGGTTGGTTGGTTATACAAAGACGCTACGAGTCCGGGAACGGAGTCACCTAGTGCAG | 12400 fluorescence intensity (a.u.)
50 | GGGATTTGGTGGCTGCTCGCCTCTCGCGTTTCTTTTGCTGCGGAGTCACCTAGTGCAG | 10200 fluorescence intensity (a.u.)
51 | CCACTCTCCGGCGCACCTATTTTCCATTTATATATATATGCGGAGTCACCTAGTGCAG | 9670 fluorescence intensity (a.u.)
52 | TATATTTTAATATTTTAATGTATGACGTCGTTGACTTTTTCGGAGTCACCTAGTGCAG | 13800 fluorescence intensity (a.u.)
53 | CATTTGACTTTTTTCTAGTCAAAGTTATTTATATTTAATTCGGAGTCACCTAGTGCAG | 14100 fluorescence intensity (a.u.)
54 | TGTGGAGTTTGAGGATTGCACAATAATCTCAGGGGCGGGCCGGAGTCACCTAGTGCAG | 8590 fluorescence intensity (a.u.)
